According to paper PMC4336329 (PLoS ONE, 2015):
Screen size: about 310,000 compounds; about 14,000 (4.5%) showed an effect of 50% or more. The effect is printed as a negative number. Shown is part of a subset that was picked to be rich in strong results.

These compounds were tested against human ether-à-go-go-related gene (hERG) potassium channel (human, UniProt Q12809) (assay: primary screen, population patch clamp on CHO cells stably expressing hERG; higher = less effect of the substance).
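Also: peak tail current of the secondary pulse compared with the same well before compound.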

Chain of human ether-à-go-go-related gene (hERG) potassium channel (Q12809 whole entry, looked up): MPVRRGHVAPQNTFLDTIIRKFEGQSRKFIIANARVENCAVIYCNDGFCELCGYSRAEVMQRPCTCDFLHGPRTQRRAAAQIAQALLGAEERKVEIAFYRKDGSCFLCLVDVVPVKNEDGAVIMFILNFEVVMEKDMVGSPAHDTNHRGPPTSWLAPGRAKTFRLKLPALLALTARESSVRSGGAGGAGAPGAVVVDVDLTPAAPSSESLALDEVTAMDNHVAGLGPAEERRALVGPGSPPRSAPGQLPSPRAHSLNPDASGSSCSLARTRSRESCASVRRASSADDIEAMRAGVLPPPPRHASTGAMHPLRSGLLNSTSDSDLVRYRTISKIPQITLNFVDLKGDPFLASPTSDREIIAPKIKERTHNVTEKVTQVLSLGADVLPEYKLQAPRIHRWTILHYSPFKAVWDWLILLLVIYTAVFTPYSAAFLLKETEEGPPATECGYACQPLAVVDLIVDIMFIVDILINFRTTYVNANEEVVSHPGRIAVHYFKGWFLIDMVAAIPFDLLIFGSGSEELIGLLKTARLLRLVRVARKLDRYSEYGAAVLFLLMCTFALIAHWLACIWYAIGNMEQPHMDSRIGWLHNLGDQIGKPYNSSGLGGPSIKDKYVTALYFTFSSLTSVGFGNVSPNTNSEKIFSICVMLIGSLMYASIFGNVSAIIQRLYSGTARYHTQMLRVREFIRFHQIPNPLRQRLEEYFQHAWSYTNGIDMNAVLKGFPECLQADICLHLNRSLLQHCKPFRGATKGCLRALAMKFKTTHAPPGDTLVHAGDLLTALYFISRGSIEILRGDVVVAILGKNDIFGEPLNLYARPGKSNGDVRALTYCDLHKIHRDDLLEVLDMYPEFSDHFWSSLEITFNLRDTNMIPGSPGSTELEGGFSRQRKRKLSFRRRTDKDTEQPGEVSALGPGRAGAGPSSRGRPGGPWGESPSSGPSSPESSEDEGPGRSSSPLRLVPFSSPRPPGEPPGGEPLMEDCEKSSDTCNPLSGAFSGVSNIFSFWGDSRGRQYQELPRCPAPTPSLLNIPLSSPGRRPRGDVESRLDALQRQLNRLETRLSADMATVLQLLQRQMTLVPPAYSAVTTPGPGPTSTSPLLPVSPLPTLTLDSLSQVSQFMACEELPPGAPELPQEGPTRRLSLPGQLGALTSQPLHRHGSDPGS

Compound | hERG current change (%, negative = inhibition) at 10uM [%]
Cn1c(=O)cc(N2CCCCC2)[nH]c1=O | 9.92
Cc1ccc(CN2CCN(CC(=O)O)C2=O)cc1 | 41.5
CCCN1CCN(c2ccc([N+](=O)[O-])cc2C#N)CC1 | -72
COc1ccccc1CNC(=O)c1cc(-c2ccncc2)nc2c(Cl)cccc12 | 10.5
FC(F)(F)c1nnc2c(Sc3ccc(Cl)cc3)nc3ccccc3n12 | 13.5
CCOC(=O)c1ccccc1NC(=S)N1CC(C)CC(C)C1 (stereo not shown) | -7.45
COc1ccc(N2C(=O)C(OC(C)=O)C2c2ccc(C)cc2)cc1 (stereo not shown) | 17.3
COc1ccccc1CNc1cc(CSc2ccc(Cl)cc2)nc(C)n1 | -0.554
Cc1ccc(N(CC2CO2)S(=O)(=O)c2ccc(C)cc2)cc1 (stereo not shown) | -5.18
COc1ccc(-c2nn(C)c(=O)c3ccccc23)cc1NC(=O)Cn1nc(-c2ccccc2)c2ccccc2c1=O | 5.06
COc1cccc(N2CCN(c3nc(-c4ccccc4C)cc(=O)[nH]3)CC2)c1 | 3.88
CCN(Cc1ccccc1)Cc1c(F)cccc1F | -0.224
COc1ccc(N2CCN(S(=O)(=O)CCNC(=O)COc3ccccc3OC)CC2)cc1 | -1.02
Cc1ccc(CCNC(=O)C2CC(c3ccccc3[N+](=O)[O-])=NO2)cc1 (stereo not shown) | -20.7
CC(C)NS(=O)(=O)c1ccc(NC(=O)C(C)OC(=O)CCC2CCCC2)cc1 (stereo not shown) | 7.06
Cn1c(=O)c(=O)n(C)c2cc(S(=O)(=O)N3CCN(Cc4ccccc4)CC3)ccc21 | -63.4
CNC(=S)N/N=C/c1cn(CCOc2cccc(OC)c2)c2ccccc12 | 3.42
CCOC(=O)c1nn(-c2ccc(Cl)cc2)c(=O)c(C#N)c1C | 5.94
OCC1(Cc2ccc(Cl)cc2)CCN(Cc2ccc(F)c(F)c2)CC1 | -68.6
O=C(NCCCc1ccccc1)c1ccc(CS(=O)Cc2ccccc2Cl)o1 (stereo not shown) | -76.2
C=C[C@@]1(C)CC(=O)[C@]2(O)[C@@]3(C)[C@@H](O)CCC(C)(C)[C@@H]3[C@H](OC(C)=O)[C@H](O)[C@@]2(C)O1 | 7.62
CCOC(=O)N1CCC(NC(=O)CSCc2nc(-c3ccc(OC)c(OC)c3)oc2C)CC1 | -2.5
Cn1c(=O)c2c(nc(SCC(=O)O)n2Cc2cc3c(cc2Cl)OCO3)n(C)c1=O | 6.88

Compound | hERG current change (%, negative = inhibition) at 10uM [%]
COc1ccc2ccccc2c1CN1CCN(Cc2ccccc2)CC1 | -2.66
COc1ccc(C(=O)NC2CC3CCCC(C2)N3Cc2ccccc2)cc1OC (stereo not shown) | -23.6
O=C(N/N=C/c1cccnc1)c1cc(-c2cccs2)nc2ccccc12 | -20
COc1ccc2c(C(=O)c3ccc(C)cc3)n(CCCC(N)=O)[n+]([O-])c2c1 | -44.2
COc1ccc(Cl)cc1NS(=O)(=O)c1cccc(C(=O)NCC(C)(C)N2CCOCC2)c1 | -12.6
Cc1cc(C)n(CC(O)COc2ccccc2C(=O)Nc2ccccc2)n1 (stereo not shown) | -26.1
CCN1CCN(c2ccc(S(=O)(=O)N3CCCCC3)cc2NC(=O)c2ccc(OC(F)F)cc2)CC1 | -57.2
CCOC(=O)N1CCN(S(=O)(=O)c2ccc(C(=O)N(CCN(C)C)c3nc4c(C)cccc4s3)cc2)CC1.Cl | -37.5
COc1ccc(S(=O)(=O)N2CCCC(C(=O)Nc3ccc(NC(=O)c4ccccn4)cc3)C2)cc1 (stereo not shown) | 4.17
CC(=O)Nc1ccc(S(=O)(=O)NCC(=O)OCC(=O)N2CCCc3ccccc32)cc1 | 4.4
S=C(NCc1ccco1)N1CCN(C/C=C/c2ccccc2)CC1 | -56.2
COC(=O)c1cccc(C23CC4(C2)[C@H](CN(Cc2cccnc2)[C@@H]4c2ccccc2)C3c2ccccc2)c1 (stereo partly shown) | 8.51
N#Cc1ccc(NC(=O)c2cc(S(=O)(=O)N3CCOCC3)ccc2N2CCCC2)cc1 | -80.4
CSc1ccc(CC(=O)N2CCC(n3nccc3NC(=O)C3CC3)CC2)cc1 | -8.47
CCCCCN(C(=O)CN1CCC(Cc2ccccc2)CC1)c1c(N)n(CCCC)c(=O)[nH]c1=O | -48.1
CNC(=O)c1ccc(N(Cc2ccccc2C)S(C)(=O)=O)cc1 | -6
CC1(C)CC(=O)C(C=NCCN2CCN(C3CC(=O)N(c4ccc(Cl)c(Cl)c4)C3=O)CC2)=C(O)C1 (stereo not shown) | -50.2
COc1ccc(-n2ncc3c2CC(C)(C)CC3NC(=O)CN2CCOC2=O)cc1 (stereo not shown) | -32.9
CN1CCc2nc(SCC(=O)Nc3cccc(F)c3)c(C#N)c(-c3cccs3)c2C1 | -62.3
Cc1oc(C(C)(C)C)cc1C(N)=O | 12.7
COc1ccc(CNC(=O)c2cc(=O)c3cc(C)c(C)cc3o2)cc1 | 19.3
CC(=O)c1ccc(N2CCN(C(=O)COc3ccc(F)cc3)CC2)c(F)c1 | -71.5
CN(C)CCC1Sc2ccccc2Oc2ccccc21.O=C(O)C(=O)O (stereo not shown) | -24.8
